Data reported in PubChem BioAssay (NCI).
Compounds without any hit were thinned out: in the full panel of roughly 83,000, 20% have a hit.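 Cell lines were cultured in 96-well plates, exposed to a single compound concentration, and assessed for percent growth 48 hours later.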 Activity calls are given as the source filed them. Rule for the calls: active = growth percent below 10; inactive = the rest.

Assays:
Assay in all cases: NCI-60 one-dose screen, 48 h (100 = growth as untreated, 0 = no growth, -100 = all killed)
Conditions in all cases: 10 µM unless noted
[1] = tested on: NCI-H23 lung
[2] = tested on: NCI-H226 lung
[3] = tested on: NCI-H322M lung
[4] = tested on: HOP-62 NSCLC
[5] = tested on: NCI-H460 lung
[6] = tested on: NCI-H522 lung
[7] = tested on: A549/ATCC NSCLC
[8] = tested on: 786-0 renal
[9] = tested on: COLO 205 colon
[10] = tested on: DU-145 prostate
[11] = tested on: K-562 leukemia
[12] = tested on: MALME-3M melanoma
[13] = tested on: MDA-MB-231 breast
[14] = tested on: RXF 393 renal
[15] = tested on: SF-268 CNS
[16] = tested on: SF-539 CNS
[17] = tested on: UACC-257 melanoma
[18] = tested on: M14 melanoma
[19] = tested on: HCT-15 colon
[20] = tested on: SF-295 CNS

Measured: growth

COc1ccc(-n2nnc(C(=O)O)c2-c2cc(OC)c(OC)c(OC)c2)cc1
inactive: [1] 103% | [2] 104% | [3] 108% | [4] 114% | [5] 106% | [6] 83.6% | [7] 100% | [8] 99.7% | [9] 104% | [10] 116% | [11] 95.1% | [12] 112% | [13] 122% | [14] 105% | [15] 115% | [16] 103% | [17] 102% | [18] 104% | [19] 101%

Cc1cc(C(=O)O)c(C)cc1C(=O)O
inactive: [1] 107% | [2] 101% | [3] 76.8% | [4] 93.5% | [5] 119% | [6] 96.5% | [7] 103% | [8] 101% | [9] 120% | [10] 120% | [11] 101% | [12] 89.5% | [13] 114% | [14] 116% | [15] 115% | [16] 113% | [17] 104% | [18] 101% | [19] 104%

COc1ccc2nc3cc(Cl)ccc3c(Nc3cc(C(C)C)c(O)cc3C)c2c1
active: [6] -20.1% | [20] 5.22%
inactive: [1] 40.1% | [2] 79.5% | [3] 51.5% | [4] 58.2% | [5] 35.3% | [7] 14.5% | [8] 35.5% | [9] 15.7% | [10] 52.3% | [11] 19.4% | [12] 39.3% | [13] 37.7% | [15] 64% | [16] 59.5% | [17] 47% | [18] 56.2% | [19] 10.6%

COc1ccc(/C=C2\COc3ccc(O)c(O)c3C2=O)cc1OC
inactive: [1] 41% | [2] 46.6% | [3] 48.9% | [4] 11.6% | [7] 31.7% | [9] 55.6% | [20] 72.2% | [17] 31.4%
active: [5] 1.26% | [6] -55.5% | [8] -17.8% | [10] 6.44% | [11] 0.0834% | [12] -57.4% | [13] -2.32% | [15] 9.74% | [16] -55.4% | [19] -39.4%

Nc1ccc(C2=NN(c3ccccc3)C(c3ccc(Cl)cc3)C2)cc1 (stereo not given)
inactive: [1] 92.8% | [2] 90.9% | [3] 88.2% | [4] 87.2% | [5] 99.4% | [6] 22.7% | [7] 83.1% | [8] 78.4% | [9] 101% | [10] 81.7% | [11] 17.5% | [12] 105% | [13] 88.5% | [15] 82.5% | [20] 86.6% | [16] 81.2% | [17] 82.1% | [18] 72.7% | [19] 48.7%

CCOc1cc(C(C)(C)C)ccc1C1=N[C@H](c2ccc(Cl)cc2)[C@H](c2ccc(Cl)cc2)N1C(=O)N1CCN(CC#Cc2cccc3c2CN([C@@H]2CCC(=O)NC2=O)C3=O)CC1
active: [2] -17.3% | [3] 9.35% | [9] 8.66% | [12] -32.9% | [13] -15.5% | [19] 2.53%
inactive: [1] 77% | [4] 40.7% | [5] 24.2% | [6] 39.3% | [7] 24.8% | [8] 43.8% | [10] 57.1% | [11] 24.5% | [15] 39.9% | [20] 35.1% | [16] 70.3% | [17] 42.6%

CCCCCCCC1(C)NC(=O)NC1=O (stereo not given)
inactive: [1] 132% | [2] 113% | [3] 119% | [4] 102% | [5] 104% | [6] 99.6% | [7] 122% | [8] 108% | [9] 120% | [10] 115% | [11] 90.6% | [12] 126% | [13] 116% | [15] 106% | [20] 124% | [16] 97.6% | [17] 114% | [18] 106% | [19] 113%

ClC1=C(Cl)C(Cl)=C(Cl)C1=C/C=C/c1ccccc1
active: [1] -45.9% | [2] -70.5% | [3] -27.8% | [4] -68.2% | [5] 0.0738% | [6] -52.4% | [7] -58% | [8] -71.3% | [9] -90.6% | [10] -46.5% | [11] -18.9% | [12] -38.8% | [13] -17.2% | [15] -48.7% | [20] -2.39% | [16] -92.4% | [17] -80.7% | [18] -55.6% | [19] -77%
